Experimental data reported in PubChem BioAssay (NCI).
Compounds without any hit were thinned out: in the full panel of roughly 79,000, 15% have a hit. Rule as the data show it: active = growth inhibition above about 70%; inactive = the rest.

Legend:
[1] = NCI Yeast Anticancer Drug Screen. Data for the rad50 strain (AID 155);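 also: 0% = growth of vehicle-only cultures of the same strain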; details: S. cerevisiae rad50 strain growth inhibition; at 50.0 µM; active compounds read high
Procedure, shortened: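 Inhibition values express reduced yeast growth in compound-treated cultures relative to vehicle-treated controls.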

[2] = NCI Yeast Anticancer Drug Screen. Data for the mec2-1 strain (AID 157); details: S. cerevisiae mec2-1 strain, at 50.0 µM, active compounds read high
Procedure, shortened: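 Yeast mec2-1 mutant treated with compound. Readout: growth inhibition vs vehicle controls.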

[3] = NCI Yeast Anticancer Drug Screen. Data for the sgs1 mgt1 strain (AID 161);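 also: 0% = growth of cultures given vehicle only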; details: S. cerevisiae sgs1 mgt1 strain, at 50.0 µM, active compounds read high
Procedure, shortened: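 Read-out: growth inhibition vs vehicle controls. Cells: mutant yeast strain deficient in DNA damage repair.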

[4] = NCI Yeast Anticancer Drug Screen. Data for the cln2 rad14 strain (AID 165);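 also: 0% = growth equal to vehicle treated cultures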; details: S. cerevisiae cln2 rad14 strain, at 50.0 µM, active compounds read high
Procedure, shortened: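 cln2 rad14 yeast strain; compound exposure; growth inhibition read vs vehicle controls.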

[5] = NCI Yeast Anticancer Drug Screen. Data for the bub3 strain (AID 167); details: S. cerevisiae bub3 mutant strain, at 50.0 µM, active compounds read high
Procedure, shortened: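 Steps: expose the mutant yeast strain to compound; grow alongside vehicle-treated cultures; measure growth; express inhibition against the vehicle cultures.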

[6] = NCI Yeast Anticancer Drug Screen. Data for the mlh1 rad18 strain (AID 175); details: S. cerevisiae mlh1 rad18 strain growth inhibition; at 50.0 µM; active compounds read high
Procedure, shortened: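 Yeast w/ defined DNA-repair lesions; compound exposure; growth vs vehicle controls → % inhibition.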

Measured: growth inhibition

CC1CCCC(=O)CCC1
inactive: [1] 2.9% | [2] -4.6% | [3] -9.05% | [4] 7.15% | [5] 10.8% | [6] 2.55%

CCOC(=O)c1nc(SC)sc1NC(=O)c1ccccc1[N+](=O)[O-]
inactive: [1] 21.2% | [2] -4.6% | [3] -8.75% | [4] 11.6% | [5] 3% | [6] -2.65%

NS(=O)(=O)c1ccc(NC(=O)Nc2ccccc2)cc1
inactive: [1] -2.8% | [2] -5.35% | [3] 1.8% | [4] -18.1% | [5] 20.1% | [6] 22.3%

O=[N+]([O-])c1ccc2[nH]ncc2c1
inactive: [1] 19.2% | [2] -8.05% | [3] 0.35% | [4] -3.15% | [5] 8.45% | [6] 13.7%

CC(=O)CCC(=O)C(=[N+]=[N-])S(=O)(=O)c1ccccc1
inactive: [1] -15.6% | [2] -0.2% | [3] -26.1% | [4] 2.85% | [5] -9.7% | [6] -9.2%

CCCc1c(C)[nH]c2ccccc12
inactive: [1] 15.1% | [2] -33.3% | [3] 5.7% | [4] 24.8% | [5] -16.9% | [6] 9%

c1cc2nc(c1)CSCCCCCCCSC2
inactive: [1] 2.05% | [2] 45% | [3] 30.2% | [4] -3.45% | [5] 52.4% | [6] 23.2%

O=C(Nc1nccs1)c1cc(C2=CC=CC([N+](=O)[O-])C=C2)nc(=S)[nH]1 (centres undefined)
inactive: [1] -12.9% | [2] -18.5% | [3] -23.8% | [4] -8.45% | [5] -8.65% | [6] -7.6%

CCOC(=O)C1(Br)C(c2ccccc2)NC(=O)NC1(C)Br (centres undefined)
inactive: [1] 9.15% | [2] -12.2% | [3] 0.6% | [4] 12.8% | [5] -1.75% | [6] -14.6%

CC1C=CC(C(=O)Nc2ccc(Cl)c(Cl)c2)N1C (centres undefined)
inactive: [1] 1% | [2] 12.2% | [3] 7.6% | [4] -33.9% | [5] -11.9% | [6] 2.75%

CCC(C)C1NC(=S)N(c2ccccc2)C1=O (centres undefined)
inactive: [1] -8.65% | [2] 7.05% | [3] -18.1% | [4] -0.55% | [5] -9% | [6] -30.4%

CCCCC1(C(=O)NC(=Nc2ccccc2)Nc2ccccc2)CCOC1=O (centres undefined)
inactive: [1] 4.3% | [2] 8.15% | [3] -2.55% | [4] -11.9% | [5] -2.95% | [6] 4.9%

Cc1cc2c(cc1C)[n+](=O)c(C(=O)CC(=O)C(=O)Nc1ccccc1C(C)C)c(C)n2[O-]
inactive: [1] -26.4% | [2] -4.75% | [3] -51.6% | [4] 13.1% | [5] -14.4% | [6] -33.6%

O=C(NCCc1c[nH]c2ccccc12)C1CC1
inactive: [1] -40% | [2] 16.6% | [3] -14.8% | [4] -32.2% | [5] 7.05% | [6] -25.9%

COC(=O)c1ccc(SCCC(C)=O)cc1
inactive: [1] -8% | [2] 5.3% | [3] -12.1% | [4] 9.9% | [5] 25.9% | [6] 0.7%

NCCSSCCCCSSCCN
inactive: [1] -8.95% | [2] -0.7% | [3] -13.7% | [4] -43.2% | [5] -1.2% | [6] -1.9%

COC(OC)c1cccc2c1C1(O)CCC3(CC21)OCCCCO3 (centres undefined)
inactive: [1] -9.35% | [2] -26.4% | [3] -42.5% | [4] -11.6% | [5] -42.9% | [6] -23.1%

CCOC(=O)/C(=C\c1ccnc2ccccc12)P(=O)(OCC)OCC
inactive: [1] 11.7% | [2] 4% | [3] 15.4% | [4] 11.1% | [5] 10.3% | [6] 23.1%

CN(CN(C)N=Nc1ccc(Br)cc1)CN(C)N=Nc1ccc(Br)cc1
inactive: [1] -0.7% | [2] 19.6% | [3] 4.45% | [4] 23.2% | [5] 5.1% | [6] 15%

NC(=S)N1CC=CCC1
inactive: [1] -8.65% | [2] 0.9% | [3] -3.4% | [4] 7.95% | [5] 3.9% | [6] -6.8%

COc1ccc(OC)c(NC(=O)Nc2nccs2)c1
inactive: [1] 1.9% | [2] 42.9% | [3] 29.1% | [4] -5.25% | [5] 36.6% | [6] 32.5%

C[n+]1ccn(S(=O)(=O)[O-])c1
inactive: [1] 1.9% | [2] 4.2% | [3] -4.35% | [4] 0.55% | [5] -19.6% | [6] -8.05%

O=C(O)C(CCl)(CCl)CCl
inactive: [1] 19.4% | [2] 1.3% | [3] 1.05% | [4] 17.6% | [5] 13.8% | [6] 15.2%

Cc1cc(CC#N)c(CC#N)cc1C
inactive: [1] 4.05% | [2] -10.1% | [3] -7% | [4] 9.2% | [5] -3.95% | [6] 3.95%

CSCCC(N)C(=O)NCCNc1ccc(NCCNC(=O)C(N)CCSC)c2c1C(=O)c1ccccc1C2=O (centres undefined)
inactive: [1] -8.05% | [2] -0.9% | [3] -29% | [4] -0.5% | [5] -30.4% | [6] -44.4%

Cc1cc(-n2nnc3ccccc3c2=O)on1
inactive: [1] -21.2% | [2] -30.7% | [3] -17.1% | [4] -9.5% | [5] -26% | [6] 2.5%

Cc1ccc2c(c1)Cc1cc(C)ccc1-2
inactive: [1] 25.1% | [2] 12.4% | [3] 14.4% | [4] 7.65% | [5] 31.2% | [6] 19.4%

CSc1n[nH]c(=O)c2nc[nH]c12
inactive: [1] -9.3% | [2] -9.2% | [3] 0.55% | [4] -34.5% | [5] 7.75% | [6] -5.2%

O=S(=O)(NC/C=C/c1ccccc1)c1ccccc1
inactive: [1] -6.95% | [2] 16.7% | [3] -0.45% | [4] 26.9% | [5] 4.65% | [6] -39.9%

COC(=O)C1(C)CCCC2(C)C1CCC13OC1C1(C(C)C)OC1CC23 (centres undefined)
inactive: [1] 5.1% | [2] -20.6% | [3] 11.1% | [4] -26.4% | [5] -3% | [6] 8.2%

C(CCC[Si]12OCCN(CCO1)CCO2)CC[Si]12OCCN(CCO1)CCO2
inactive: [1] 6% | [2] -1.8% | [3] 20.1% | [4] 11.9% | [5] -1.45% | [6] 1.1%

COc1ccc(S(=O)(=O)N(CC(=O)O)c2ccccc2)cc1
inactive: [1] -19.3% | [2] -6% | [3] -4.35% | [4] -6.15% | [5] -7.75% | [6] -0.7%

C=CCc1ccc(OC(=O)Nc2ccc(S(=O)(=O)NC3CCCCC3)cc2)c(OC)c1
inactive: [1] 33.7% | [2] 8.85% | [3] 44.7% | [4] 33.1% | [5] 11.8% | [6] 44.4%

CC(=O)c1sc2c(c1OC(=O)c1ccco1)c(=O)n(-c1ccccc1)c(=S)n2-c1ccccc1
inactive: [1] 20.8% | [2] 18.2% | [3] 23.7% | [4] 25.6% | [5] 6.85% | [6] 33.9%

COc1ccc(CCN=C(c2ccccc2)c2ccccc2)cc1OC
inactive: [1] 22.4% | [2] 10.2% | [3] 8.75% | [4] -27.4% | [5] 10.3% | [6] 12.7%

NC(N)=NCCCS
inactive: [1] 11.9% | [2] 11.3% | [3] 14.3% | [4] -7.8% | [5] 4.15% | [6] 7.05%

Clc1ccc(N=Nc2ccccn2)cc1
inactive: [1] 18.1% | [2] 2% | [3] -11.1% | [4] -65% | [5] -7.6% | [6] -12.2%

COc1nc2nccc-2c2occn12
inactive: [1] -29.4% | [2] -11.2% | [3] -16.8% | [4] -27.5% | [5] -9.6% | [6] -29.1%

Cc1ccc(N=Nc2ccc(O)c(CN(C)C)c2)cc1
inactive: [1] -14.6% | [2] -9.15% | [3] -24.4% | [4] -39.8% | [5] 18% | [6] -17.1%
